Measured values: PubChem BioAssay (NCATS)
Results filed as inconclusive are left out. A number with no mark means an inactive call. The source made the active and inactive calls. Calls come from the whole dose curve; as a rule, active = well fitted cell-killing curve with a large enough effect; inconclusive = small, poorly fitted or top-dose-only effect; inactive = flat fitted curve, though single readings scatter.

Experiment: qHTS of pediatric cancer cell lines to identify multiple opportunities for drug repurposing: Primary screen for TC32 cells (AID 1347089); note: nearly all actives have a fitted effect of over 60% in size
Conditions: TC32 Ewing sarcoma viability, CellTiter-Glo luminescence, 48 h; series mostly up to 45.8 µM; activity change, negative = cytotoxic: at the top concentration
Source text: Drug repurposing or repositioning has been offered as a strategy for drug development in oncology programs. This approach has special potential for childhood cancers and other rare or orphan diseases, where the expected return on new drug development has been a disincentive to pharmaceuticals.
In this project we exploit the poly-pharmacology of drugs to discover new indications via phenotypic screening of a panel of 19 well-characterized cell lines derived from solid tumors seen in children and adolescents. The goal is to identify approved drugs with previously unrecognized anticancer properties that has the potential to reveal new mechanisms and biological processes involved in carcinogenesis or drug resistance. We employed a titration-based paradigm (quantitative high-throughput screening or qHTS), where all compounds were tested at multiple concentrations for their effect on cell viability. Concentration-response curves (CRCs) were derived directly from the primary screen, and both potency and efficacy values were used to identify compounds with robust bioactivity profiles. We screened the NIH Chemical Genomics Center (NCGC) Pharmaceutical Collection (NPC) and Mechanism Interrogation Plate (MIPE) small molecule collections of approved and investigational compounds against these cell lines; and measured metabolically active cells after 48 hours of compound treatment as a proxy for cell viability.
Assay Submitter: Nathalia J. Martinez, National Center for Advancing Translational Sciences, National Institutes of Health, Rockville, MD, USA; email: natalia.martinez@nih.gov
[1] Shen, M et al. Quantitative high-throughput phenotypic screening of pediatric cancer cell lines identifies multiple opportunities for drug repurposing. Oncotarget 2017 Dec 19;9(4):4758-4772. PMID 29435139.
The cells were obtained from University of North Carolina (UNC), Pediatric Preclinical Testing Program (PPT), and Coriell Institute (CI).
qHTS cell viability assay:
Cells were assayed in growth media at a density of 500-1,000 cells/well. Five microliters of cells were dispensed into 1,536-well, white, solid-bottom, TC-treated plates (Greiner Bio One) using a multidrop dispenser and incubated at 37 degrees C, 5% CO2, under a humidified atmosphere for 5 hours. Twenty-three nanoliters of compounds and controls (neutral control DMSO or positive control bortezomib at final concentration of 2.3 uM) were subsequently transferred by Kalypsys pintool. For primary screens, the MIPE collection was tested at 11-point dilutions (final concentrations range from 0.78 nM to 46 µM) and the NPC collection at 8-point dilutions (final concentrations range from 0.59 nM to 46 µM). Compounds tested in follow-up screens were assayed at 11-point dilutions. Cells were incubated for 48 hours, followed by addition of 3 uL of CellTiter-Glo (Promega). After a 15min incubation at room temperature, samples were analyzed for luminescence intensity using a ViewLux High-throughput CCD imager equipped with clear filters.
% is set by controls: 0 for no effect and ±100 for the full control effect; potency is the fitted concentration of half-maximal effect.

SMILES | activity change, negative = cytotoxic [%] | Potency
CN1c2ccccc2C(=O)N2CCc3c([nH]c4ccccc34)C21 (stereo not given) | 5.19 | –
CNC(=O)[C@H](Cc1ccccc1)NC(=O)[C@H](CC(C)C)[C@H](CSc1cccs1)C(=O)NO | -2.96 | –
CC(NCCc1ccc(O)cc1)C(O)c1ccc(O)cc1 (stereo not given) | 9.89 | –
CCCCCCOC(=O)N=C(N)c1ccc(NCc2nc3cc(C(=O)N(CCC(=O)OCC)c4ccccn4)ccc3n2C)cc1 | 6.42 | –
COc1nccc(-c2c(-c3ccc(F)cc3)ncn2C2CCC(O)CC2)n1 (stereo not given) | -3.3 | –
COc1cc(C=CC(=O)O)ccc1O | 1.21 | –
O=C(c1ccc(C=Cc2n[nH]c3ccccc23)cc1)N1CCNCC1 | – | 4.66 µM (active)
Cc1ccc2c(c1)c1c(n2CCc2ccc(C)nc2)CCN(C)C1 | 10.5 | –
N[C@@H](CC(=O)N1CCn2c(nnc2C(F)(F)F)C1)Cc1cc(F)c(F)cc1F | 6.56 | –
COC1CCC(C(=O)c2ccc3nc4c(cc3c2)CCCO4)CC1 (stereo not given) | -0.786 | –
C[C@@H](N)c1ccc(C(=O)Nc2ccnc3[nH]ccc23)cc1 | 3.88 | –
O=c1[nH]c(=O)n([C@H]2C[C@@H](O)[C@@H](CO)O2)cc1C(F)(F)F | – | 7.39 µM (active)
Cc1cc(-c2ncc(CC(=O)Nc3ccc(-c4cnccn4)cn3)cc2C)ccn1 | 9.12 | –
COc1ccc(-c2cc3nccn3c(Nc3ncccc3C(N)=O)n2)cc1OC | 8.74 | –
COc1ccc(-c2cc(=O)c3c(O)cc(O[C@@H]4O[C@H](CO[C@@H]5O[C@@H](C)[C@H](O)[C@@H](O)[C@@H]5O)[C@@H](O)[C@H](O)[C@@H]4O)cc3o2)cc1O | 8.55 | –
Cc1ccc(C(=O)N(CCCN)[C@@H](c2oc3cc(Cl)ccc3c(=O)c2Cc2ccccc2)C(C)C)cc1 | – | 0.0033 µM (active)
C[C@@]1(c2cc(-c3cncnc3)c(F)cc2F)CCSC(N)=N1 | 8.72 | –
Cc1ccc2c(c1)C(=O)[C@]1(O)CCN(c3ccccc3)C1=N2 | 1.49 | –
COc1cc2ncn(-c3cc(OCc4ccccc4S(C)(=O)=O)c(C#N)s3)c2cc1OC | -1.86 | –
CC1(C)C(N(O)C(=O)Nc2ccc(Cl)cc2)N(c2ccc(Cl)cc2)C(=O)N1CC(=O)NN=CC=Cc1ccc([N+](=O)[O-])o1 (stereo not given) | 6.09 | –

SMILES | activity change, negative = cytotoxic [%] | Potency
CCC[C@H](N[C@@H](C)C(=O)N1[C@@H]2CCCC[C@H]2C[C@H]1C(=O)O)C(=O)OCC | 8.86 | –
CN1CCC(COc2cnc(-c3cccc(Cn4nc(-c5cccc(C#N)c5)ccc4=O)c3)nc2)CC1 | -0.523 | –
COc1cc2c(cc1OC)[C@@H]1Cc3ccc(OC)c(OC)c3CN1CC2 | -1.89 | –
Cc1nn(Cc2ccccc2Cl)c(C)c1CN(C)CC(O)COc1ccc(Cl)cc1 (stereo not given) | -5.05 | –
CCOC(=O)[C@@H](N)CCC(=O)N[C@@H](CSCc1ccccc1)C(=O)N[C@@H](C(=O)OCC)c1ccccc1 | 0 | –
CCNC(=O)CCCC=CC[C@@H]1[C@H](C=CC(O)CCc2ccccc2)[C@@H](O)C[C@@H]1O (stereo not given in full) | 0.61 | –
Cc1ccccc1C(=O)c1ccc(Nc2ccc(Br)cc2N)cc1Cl | -6.01 | –
COc1ccc(-c2ccc3ncc4c(c3c2)n(-c2ccc(N3CCNCC3)c(C(F)(F)F)c2)c(=O)n4C)cn1 | – | 0.0165 µM (active)
CN1N=C(N)c2cn([C@@H]3O[C@H](COP(=O)(O)O)[C@@H](O)[C@@H]3O)c3ncnc1c23 | – | 4.15 µM (active)
C[C@@H]1[C@H](O)[C@@H](C)C=CC=CC=CC=CC=CC=CC=C[C@H](O[C@@H]2O[C@H](C)[C@H](O)[C@H](N)[C@@H]2O)C[C@@H]2O[C@](O)(C[C@@H](O)C[C@@H](O)[C@H](O)CC[C@@H](O)C[C@@H](O)CC(=O)O[C@H]1C)C[C@H](O)[C@@H]2C(=O)O | – | 2.94 µM (active)
NC(=O)c1nnn(Cc2cc(Cl)c(C(=O)c3ccc(Cl)cc3)c(Cl)c2)c1N | -5.66 | –
c1cc(OCCN2CCCCC2)cc(-c2n[nH]c3ccc(-c4ncn[nH]4)cc23)c1 | 1.55 | –
CC1=C(C(=O)Nc2cc3cn[nH]c3cc2F)C(c2ccc(C(F)(F)F)cc2)CC(=O)N1 (stereo not given) | 11 | –
CC1CCN(c2cc(N3CCN(C)CC3)ccc2NC(=O)c2cc(C#N)c[nH]2)CC1 | 12.4 | –
C[C@]12C=CC(=O)C=C1CC[C@@H]1[C@@H]2[C@@H](O)C[C@@]2(C)[C@@H]1CC[C@]2(O)C(=O)CO | 6.47 | –
C[C@]12CC[C@@H]3c4ccc(O)cc4CC[C@H]3[C@H]1[C@@H](O)[C@@H](O)[C@H]2O | 16.1 | –
COc1cc(Cl)cn2c(-c3cccc(NC4CNC4)n3)cnc12 | -5.17 | –
COc1ccc2c(c1)CC[C@H]1[C@@H]2CC[C@]2(C)[C@@H](NCCCCCCN3C(=O)C=CC3=O)CC[C@H]12 | 6.47 | –
CCC(=C(c1ccc(O)cc1)c1ccc(OCCNC)cc1)c1ccccc1 | 8.21 | –
CNc1nc(-c2ccc3c(N)n[nH]c3c2)cc(N2C[C@@H](C(=O)NC3CCCCC3)CC[C@@H]2C)n1 | -17.1 | –
